Test results: PubChem BioAssay AID720518 (National Center for Advancing Translational Sciences (NCATS), 2013)
Inconclusive results are not listed. A number with no mark means an inactive call. Calls come from the whole dose curve.

Assay: qHTS for Inhibitors of Cell Surface uPA Generation: Wild-type Protective Antigen (WT-PrAg) Counterscreen for Cherry-picked Compounds; note: 0% is about no effect
Settings: cells, WT protective antigen toxicity counterscreen; series mostly up to 115 µM; activity (protection): at the top concentration

| SMILES | activity (protection) |
| --- | --- |
| O=S(=O)(NCCc1ccccc1F)c1cccc(S(=O)(=O)N2CCOCC2)c1 | -1.88% |
| COc1ccc(/C(N)=N/OC(=O)Cc2ccccc2OC)cc1 | 0.289% |
| Cc1ccc(S(=O)(=O)NCC(=O)N/N=C/c2ccc(Cl)cc2)cc1 | -1.05% |
| COCCNC(=O)COCc1cc(-c2ccc3c(c2)OCO3)on1 | -0.885% |
| O=C(CN1CCN(Cc2ccc(Cl)cc2)C1=O)NCc1cccs1 | -0.806% |
| O=C(CSc1nncs1)NC(=O)NCc1ccco1 | -1.16% |
| CCCCn1c(C2CCCCC2)nc2cc3[nH]c(=O)c(C(C)C)nc3cc21 | -2.19% |
| N#CCC(=O)N/N=C/c1ccc(OCC(=O)Nc2ccc(F)cc2)cc1 | 1.33% |
| CCOC(=O)c1ccccc1N=Cc1c(O)c2ccccc2oc1=O | -1.45% |
| Cc1cccc(C)c1NC(=O)c1c(O)c2ccccc2[nH]c1=O | -2.65% |
| C=CCN1C=C2C(=O)C(C)(OC(=O)c3cnc4ccccc4n3)C(=O)C=C2C=C1/C=C/COC (stereo not given) | -0.821% |
| COc1ccccc1NNC(=O)C(O)(c1ccccc1OC)c1ccccc1OC | 1.06% |
| O=C(/C=C/c1ccc(O)c(O)c1)O[C@@H]1C[C@](O)(C(=O)O)C[C@@H](O)[C@H]1O | -0.319% |
| CCOc1cc(/C=C(\C#N)C(=O)NCc2cccnc2)ccc1O | -1.63% |
| O=C(O)CCCC(=O)NCCCCc1ccccc1 | -0.427% |
| CCC1(C)NC(=O)N(CC(=O)Nc2sc3c(c2C(N)=O)CCC3)C1=O (stereo not given) | 6.41% |
| Cc1[nH]c2ccccc2c1C(=O)C(C)OC(=O)c1ccccc1NCCO (stereo not given) | -2.54% |
| COc1ccc(C(=O)NC(=S)Nc2ccc(NC(=O)c3ccco3)cc2)cc1[N+](=O)[O-] | -0.262% |
| C=CC[n+]1c(/C=C/c2ccc(OC(C)=O)c(OC)c2)ccc2ccccc21 | -2.58% |
| COc1ccccc1NC(=O)COc1ccc(C(=O)NCc2ccccc2)cc1OC | 0.351% |

| SMILES | activity (protection) |
| --- | --- |
| CN(C)S(=O)(=O)c1ccc(NC(=O)COC(=O)CC2CC3CCC2C3)cc1 (stereo not given) | 0.767% |
| CC(NC(=O)NC1CCCCC1)C(c1cccs1)N1CCN(C)CC1 (stereo not given) | 1.32% |
| CCC(C(=O)NCc1ccc(C)cc1)c1ccccc1 (stereo not given) | 0.409% |
| O=c1[nH]c(=O)n(-c2ccc(Cl)cc2)c(O)c1C=Nc1ccc(S(=O)(=O)Nc2nccs2)cc1 | -0.0765% |
| COCCNC(=O)C(c1c[nH]c2ccccc12)N(C(=O)c1snc(C(N)=O)c1N)c1cccc(OC)c1 (stereo not given) | 2.82% |
| CN1CCN(c2ccc(S(=O)(=O)N3CCOCC3)cc2NC(=O)CSCc2ccccc2)CC1 | 0.65% |
| CN(C)c1ccc(S(=O)(=O)N2CCC(Cc3ccccc3)CC2)cn1 | -0.825% |
| Cc1cc(N)n(Cc2ccc(Cl)cc2)n1 | -0.742% |
| O=C(NNC(=O)c1cccnc1)c1ccncc1 | -0.865% |
| Cn1c(=O)c2c(ncn2CCO)n(C)c1=O | -0.0315% |
| CC1CCC(NC(=O)c2nn(C)c3c2CS(=O)(=O)c2ccccc2-3)CC1 (stereo not given) | -1.64% |
| COc1ccc(C(=O)N2CCN(c3ccc(C(C)=O)cc3)CC2)cc1S(=O)(=O)N1CCCC1 | -0.95% |
| CC(=O)c1cccc(NC(=O)N2C3CCC2CC(O)(c2cccnc2)C3)c1 (stereo not given) | 2.27% |
| Cc1ccc(Cl)c(N/C=C/C(=O)c2ccccc2)c1 | -1.71% |
| COc1ccc(/C=N/NC(=O)COc2ccc3ccccc3c2)c(C(=O)O)c1OC | -1.41% |
| Cc1cccc(N2C(=O)N3[C@H](c4ccc(F)cc4)[C@@H]4C(=O)N(C5CCCCC5)C(=O)[C@@H]4[C@]3(Cc3ccc(Cl)cc3)C2=O)c1 | 8.87% |
| CCC(NC(=S)NCc1ccc(F)cc1)c1ccccc1 (stereo not given) | 0.549% |
| CCOc1ccc(N(CC(=O)Nc2ccc(CC)cc2)S(=O)(=O)c2c(C)[nH]c(=O)[nH]c2=O)cc1 | -0.814% |
| Cc1nc(SCC(=O)NCCN2C(=O)CSC2=O)nc(C)c1C | -0.753% |
| Clc1ccc(-c2nc3ccccn3c2CN2CCSCC2)cc1 | -2.3% |
